Source: PubChem (National Center for Advancing Translational Sciences (NCATS))
NS1 inh = blocks influenza NS1 protein function. AID 2326. Potency, µM (series often up to 46.1 µM), inactives show at the top dose activity, positive = more growth. actives 0.4% (n = 270,000); calls by dose curve; further: actives are rising curves; nearly all actives have a fitted effect of over 50% in size
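OD600 was taken as the measure of yeast growth restored by compound in an NS1-expressing S. cerevisiae strain. Cells had been washed out of glucose medium and diluted 1:100 into galactose -URA medium, pH 6.0.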
SARS PLpro yeast = inhibitors of SARS-CoV papain-like protease in yeast; actives 0.19% (n = 330,000); S. cerevisiae expressing SARS-CoV PLpro, growth rescue; Potency, µM (series often up to 32.9 µM), without a hit: at the highest dose activity, positive = growth rescue, actives largely listed as activators; calls by dose curve; further: 0% is about no effect; nearly all actives have a fitted effect of over 55% in size
Pf growth 48h = inhibits P. falciparum growth in the first generation, 48 h. P. falciparum luciferase growth in erythrocytes, 48 h. actives 5.9% (n = 310,000). AID 504832. Potency, µM (titrated, usually from 28.7 µM), for inactives: top-dose activity change, negative = inhibition, actives largely listed as inhibitors; further: on the % scale 0 is the no-effect control and ±100 the full control effect
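First compound was added to culture medium, then infected red cells at 0.1% parasitemia and 2% hematocrit (final). After incubation at 37 C under 5% CO2, luciferase detection reagent was dispensed and light output recorded.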
Pf growth 96h = P. falciparum growth inhibition at 96 hours; AID 504834; P. falciparum luciferase reporter growth, 96 h; actives 6.9% (n = 320,000); Potency, µM (titrated, usually from 28.7 µM), for the others: top-dose activity change, negative = inhibition, usual class: inhibitors; further: on the % scale 0 is the no-effect control and ±100 the full control effect
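Compounds incubated with erythrocytes infected by luciferase-expressing P. falciparum (2% hematocrit, 0.05% parasitemia final) for 96 hours, 37 C in 5% CO2. Growth inhibition scored as decreased luciferase luminescence.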
* hit, by the source's call. In the library only some 10% were active in any assay of this set; here they are far more common. Unless noted, the call rests on the fitted dose curve; in most records, active means well fitted inhibition curve with a large enough effect; inconclusive means small, poorly fitted or top-dose-only effect, or another doubt; inactive means no such curve, though single readings can be large or run the other way. Potency means the concentration at half of the fitted maximal effect.

Screening O=C(COC(=O)c1cccc(O)c1)Nc1ccc(N2CCOCC2)cc1 returned SARS PLpro yeast 2.1%, Pf growth 48h 3.3% and Pf growth 96h inconclusive.
For COc1ccc(NC(=O)CCC(=O)OCC(=O)c2ccc(Oc3ccc([N+](=O)[O-])cc3)cc2)cc1 the results were NS1 inh 9.1%, SARS PLpro yeast -21.3%, Pf growth 48h 9.0% and Pf growth 96h 9.28µM*.
CC(=O)C[C@@H](O)CC(=O)[C@@H]1OC(=O)CCCCCc2ccccc21 was read as SARS PLpro yeast 4.7%.
Screening CC(C)(C)NC(=O)CSCc1ccc(Br)cc1 returned NS1 inh -2.4%, SARS PLpro yeast -0.6%, Pf growth 48h -0.4% and Pf growth 96h 327.6%.
For CN(C)S(=O)(=O)c1ccc(N2CCCC2)c(C(=O)N2CCN(S(=O)(=O)c3cccc(F)c3)CC2)c1 the results were SARS PLpro yeast -1.3%, Pf growth 48h 10.4µM* and Pf growth 96h -28.0%.
Screening CC1CC(C)CN(S(=O)(=O)c2ccc(C(=O)NCc3ccco3)cc2)C1 (stereo unspecified) returned SARS PLpro yeast -0.9%, Pf growth 48h inconclusive and Pf growth 96h 8.28µM*.
Screening Cc1cc(OCC(=O)NCC2CCC(C(=O)O)CC2)c2c(C)c(Cc3ccccc3)c(=O)oc2c1 (stereo unspecified) returned NS1 inh 3.7%, SARS PLpro yeast -6.6%, Pf growth 48h 11.7µM* and Pf growth 96h 3.29µM*.
`Cc1cc(=O)oc2cc(OC(C)C(=O)NC3CCCC3)ccc12` (stereo unspecified) gave NS1 inh -42.7%, SARS PLpro yeast -0.4%, Pf growth 48h -10.7% and Pf growth 96h inconclusive.
Screening CCCN(S(=O)(=O)c1ccc(OCC)cc1)S(=O)(=O)c1cccs1 returned NS1 inh -8.4%, SARS PLpro yeast 4.0%, Pf growth 48h 10.4µM* and Pf growth 96h inconclusive.
For CCSc1ccc([C@@H]2[C@@H]3C(=O)N(CC)C(=O)[C@@H]3[C@]3(C(=O)OC)CCCCN23)cc1 the results were SARS PLpro yeast -0.4%, Pf growth 48h -90.7% and Pf growth 96h -100.0%.
Screening Cc1cccc(NC(=O)c2cc([N+](=O)[O-])ccc2NC2CCCCC2)c1 returned NS1 inh -1.8%, SARS PLpro yeast -3.6%, Pf growth 48h 8.28µM* and Pf growth 96h inconclusive.
COc1ccc(OC)c(C2=Nn3c(nnc3-c3cc(OC)c(OC)c(OC)c3)SC2)c1 was read as NS1 inh -50.3%, SARS PLpro yeast -1.3%, Pf growth 48h 6.57µM* and Pf growth 96h 32.6%.
Cn1c(-c2ccc(Cl)cc2)cnc1N was read as NS1 inh -2.7%, SARS PLpro yeast -5.4% and Pf growth 48h inconclusive.
`CCOC(=O)N1CCN(Cc2nc3c(c(=O)n(C)c(=O)n3C)n2Cc2cccc3ccccc23)CC1` gave NS1 inh -64.2%, SARS PLpro yeast 0.3%, Pf growth 48h 11.7µM* and Pf growth 96h 8.28µM*.
CCOc1cc(C(=O)N=c2sccn2C)cc(Br)c1OC was read as NS1 inh -10.8%, SARS PLpro yeast -10.3%, Pf growth 48h inconclusive and Pf growth 96h 7.38µM*.
For COc1ccc(S(=O)(=O)Nc2ccc(S(=O)(=O)NCC3CCCO3)cc2)cc1 (stereo unspecified) the results were NS1 inh 11.3%, SARS PLpro yeast -2.1%, Pf growth 48h 11.4% and Pf growth 96h 77.9%.
Screening O=C(Nc1cccc([N+](=O)[O-])c1)c1ccc2c(c1)C(=O)N(c1ccccn1)C2=O returned NS1 inh 9.2%, SARS PLpro yeast 4.0%, Pf growth 48h 13.3% and Pf growth 96h -20.2%.
For N[C@@H](Cc1ncccn1)C(=O)O the results were NS1 inh -1.8%.
For CCOc1cc(C(=O)N2CCN(C/C=C/c3ccccc3)CC2)cc(OCC)c1OCC the results were NS1 inh -5.9%, SARS PLpro yeast 4.1% and Pf growth 96h 5.22µM*.
COc1ccc(-n2nc(C(=O)NCC(=O)NCCC3=CCCCC3)c3ccccc3c2=O)cc1OC was read as NS1 inh 15.0%, SARS PLpro yeast 1.1%, Pf growth 48h inconclusive and Pf growth 96h 9.28µM*.
CCOc1ccccc1Nc1nc(-c2sc(NC(=O)c3ccccc3)nc2C)cs1 was read as NS1 inh inconclusive, SARS PLpro yeast 7.5%, Pf growth 48h 7.38µM* and Pf growth 96h inconclusive.
CCOc1ccc(NC(=O)CSc2nc3ccccc3c(=O)n2CCCC(=O)NCC2CCCO2)cc1 (stereo unspecified) was read as NS1 inh -4.8%, SARS PLpro yeast 0.7%, Pf growth 48h -7.9% and Pf growth 96h -18.6%.
`C=Cn1cc[n+](CC(=O)c2ccc(Br)s2)c1` gave NS1 inh 10.5%, SARS PLpro yeast 18.7%, Pf growth 48h inconclusive and Pf growth 96h 3.29µM*.
Cc1ccc(NC(=O)c2ccc(S(=O)(=O)N3CCCC3)cc2)cc1 was read as NS1 inh -15.9%.
Screening COc1ccc2sc(N(CCCN(C)C)C(=O)c3ccc(C(=O)c4ccccc4)cc3)nc2c1 returned SARS PLpro yeast -3.8%, Pf growth 48h 13.1µM* and Pf growth 96h inconclusive.
Screening O=C1C2C(C(=O)N1/N=C/c1cc([N+](=O)[O-])c(O)cc1O)C1C=CC2C12CC2 (stereo unspecified) returned SARS PLpro yeast -3.8%, Pf growth 48h 12.5% and Pf growth 96h 27.6%.
COc1ccccc1-c1nnc2sc(COc3ccc(Cl)cc3Cl)nn12 was read as NS1 inh -117.2%, SARS PLpro yeast 7.7%, Pf growth 48h inconclusive and Pf growth 96h 10.4µM*.
For O=C(c1cccc2nccnc12)N1CCCC(Nc2ccc(F)c(F)c2)C1 (stereo unspecified) the results were NS1 inh 1.3%, SARS PLpro yeast -2.1%, Pf growth 48h 47.5% and Pf growth 96h 7.0%.
`O=C1c2ccccc2NC(c2ccccc2Br)N1CCCN1CCOCC1` (stereo unspecified) gave NS1 inh 12.6%, SARS PLpro yeast 4.3%, Pf growth 48h inconclusive and Pf growth 96h 10.4µM*.
For CCOC(=O)c1c(C)nc(C(Cl)(Cl)Cl)nc1N the results were NS1 inh -9.5%, SARS PLpro yeast 0.3%, Pf growth 48h 13.1µM* and Pf growth 96h 140.3%.
For Cc1nc2ccc(NC(=O)c3cccnc3)cc2s1 the results were SARS PLpro yeast -2.9%, Pf growth 48h 1.6% and Pf growth 96h 23.4%.
`CC1CCC(C(C)C)C(OCC(O)CNC(C)C)C1` (stereo unspecified) gave NS1 inh 6.3%, SARS PLpro yeast -1.2%, Pf growth 48h inconclusive and Pf growth 96h inconclusive.
For C/C(=N/NC(=O)CNC(=O)c1ccc2c(c1)OCO2)c1ccc2c(c1)CCCC2 the results were SARS PLpro yeast 1.0%, Pf growth 48h 0.7% and Pf growth 96h 3.29µM*.
Cc1ccc(S(=O)(=O)N2CCN(c3ccc(C(=O)N4CCOCC4)cc3[N+](=O)[O-])CC2)cc1 was read as NS1 inh -9.4%, SARS PLpro yeast -3.3%, Pf growth 48h -21.2% and Pf growth 96h 10.4µM*.
